Among the data in PubChem BioAssay (NCI) are growth values, retold here.

Some test systems named below: SK-MEL-2 melanoma; EKVX NSCLC; SN12C renal; UO-31 renal; TK-10 renal; ACHN renal; CAKI-1 renal; A498 renal; MOLT-4 leukemia; SR leukemia; RPMI-8226 leukemia; OVCAR-8 ovarian; OVCAR-5 ovarian; OVCAR-4 ovarian; SK-OV-3 ovarian; IGROV1 ovarian; OVCAR-3 ovarian; HS 578T breast; NCI/ADR-RES ovarian; CCRF-CEM leukemia.
Assay in all cases: NCI-60 one-dose screen, 48 h (100 = growth as untreated, 0 = no growth, -100 = all killed)
Holding throughout (conditions): 10 µM

The panel holds about 83,000 compounds, 20% with a hit somewhere; the sample as a whole holds those more often.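 The test compound was applied at a single concentration to cells in 96-well plates for 48 hours, and percent growth was recorded.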 A number with no mark means an inactive call. The source made the active and inactive calls. The calls were made as follows: active = growth percent below 10; inactive = the rest.

With `Cc1cc(CSc2ccccc2C(=O)N2CC=C(c3ccccc3)CC2)on1`, the growth with SK-MEL-2 melanoma is 94.1%; with EKVX NSCLC it was 90.7%; in the experiment with SN12C renal it was 105%; in the experiment with UO-31 renal, 88.1%; in the experiment with TK-10 renal it was 96.9%; in the experiment on ACHN renal, 91.6%. Moreover, the growth in the experiment with CAKI-1 renal is 86.3%; in the experiment with A498 renal, 98.4%; in the experiment on MOLT-4 leukemia, 91.6%; in the experiment on SR leukemia, 85.3%; with RPMI-8226 leukemia, 84.9%; in the experiment with OVCAR-8 ovarian, 111%. Moreover, the growth with OVCAR-5 ovarian is 87.3%; in the experiment with OVCAR-4 ovarian it was 89.2%; with SK-OV-3 ovarian, 107%; in the experiment on IGROV1 ovarian it was 92.2%; with OVCAR-3 ovarian, 107%; with HS 578T breast, 100%. For the same molecule, in the experiment on NCI/ADR-RES ovarian, the growth is 90.7%.
Turning to `O=C1c2ccccc2C(=O)N1CCCCNc1ccccc1`, the growth is 121% in the experiment on SK-MEL-2 melanoma; 127% in the experiment on EKVX NSCLC; 50.4% in the experiment on SN12C renal; 61.7% in the experiment with UO-31 renal; 117% in the experiment on TK-10 renal; 104% with ACHN renal. Also, the growth in the experiment on CAKI-1 renal is 101%; in the experiment with A498 renal it was 70.2%; in the experiment with CCRF-CEM leukemia it was 21.3%; in the experiment on MOLT-4 leukemia it was 49.7%; in the experiment on RPMI-8226 leukemia it was 30.5%; with OVCAR-8 ovarian, 101%. The growth with OVCAR-5 ovarian is 101%; in the experiment with OVCAR-4 ovarian it was 107%; in the experiment with SK-OV-3 ovarian it was 113%; with IGROV1 ovarian, 141%; in the experiment with OVCAR-3 ovarian, 91%; with HS 578T breast, 103%. Besides, the growth in the experiment on NCI/ADR-RES ovarian was 103%.
Take `COc1ccc(-c2csc(NC(=O)c3ccc(Cc4n[nH]c(=O)c5cccnc45)cc3)n2)cc1`: the growth in the experiment on SK-MEL-2 melanoma is 110%; in the experiment with EKVX NSCLC, 66.6%; with SN12C renal it was 89.1%; in the experiment on UO-31 renal, 51.9%; in the experiment on TK-10 renal, 115%; with ACHN renal, 88.2%. Also, the growth is 84.5% with CAKI-1 renal; 95.8% in the experiment on A498 renal; 97.2% with MOLT-4 leukemia; 118% in the experiment on SR leukemia; 82.6% with RPMI-8226 leukemia; 93.8% with OVCAR-8 ovarian. Further, the growth was 95% in the experiment on OVCAR-5 ovarian; 94.5% in the experiment on OVCAR-4 ovarian; 95.1% with SK-OV-3 ovarian; 75.4% in the experiment on IGROV1 ovarian; 103% with OVCAR-3 ovarian; 99.1% with HS 578T breast. The growth in the experiment on NCI/ADR-RES ovarian is 94.1%.
`CC1OC2CC(=O)OC2C2=C1C(=O)c1c(O)c3c(c(O)c1C2=O)C1CC(O)C3(O)C(C)O1` (stereo not given): the growth is -55.7% (active) with SK-MEL-2 melanoma; 13.1% with EKVX NSCLC; -33% (active) in the experiment with SN12C renal; 1.82% (active) in the experiment on UO-31 renal; -16.6% (active) with TK-10 renal; -16.2% (active) with ACHN renal. Also, the growth in the experiment on CAKI-1 renal was 8.24% (active); in the experiment with A498 renal, -18.1% (active); in the experiment with CCRF-CEM leukemia, 12%; in the experiment on MOLT-4 leukemia, -21.7% (active); in the experiment on RPMI-8226 leukemia it was -6.28% (active); in the experiment with OVCAR-8 ovarian, 5.64% (active). In addition, the growth with OVCAR-5 ovarian is -47.3% (active); in the experiment with OVCAR-4 ovarian it was -99.6% (active); with SK-OV-3 ovarian, 8.13% (active); in the experiment on IGROV1 ovarian, -36.7% (active); in the experiment with OVCAR-3 ovarian, -34.1% (active); with HS 578T breast, -12.3% (active). Moreover, the growth with NCI/ADR-RES ovarian is 1.39% (active).
As for `O=C1/C=C/[C@@H](O)[C@@H]2C[C@@H](O)C[C@H]2/C=C/CCC[C@H](C(F)(F)F)O1`, the growth in the experiment on SK-MEL-2 melanoma is -18.3% (active); in the experiment with EKVX NSCLC, 10.3%; with SN12C renal, 4.4% (active); with UO-31 renal, -6.75% (active); in the experiment with TK-10 renal, -21% (active); with ACHN renal it was 3.63% (active). Moreover, the growth in the experiment on CAKI-1 renal was 4.59% (active); with A498 renal, -18.2% (active); in the experiment with MOLT-4 leukemia, -0.315% (active); in the experiment on SR leukemia it was -5.34% (active); in the experiment on RPMI-8226 leukemia, -23.8% (active); in the experiment on OVCAR-8 ovarian it was 2.07% (active). Further, the growth is 16.2% in the experiment on OVCAR-5 ovarian; 28.5% in the experiment with OVCAR-4 ovarian; 57.8% with SK-OV-3 ovarian; 19.4% in the experiment with IGROV1 ovarian; -28% (active) with OVCAR-3 ovarian; 38.5% with HS 578T breast. Further, the growth in the experiment with NCI/ADR-RES ovarian is -9.43% (active).
Turning to `COc1ccc(-c2cc(-c3ccc(Cl)cc3)nc(SCCCC(=O)NO)n2)cc1OC`, the growth with SK-MEL-2 melanoma is 13.3%; in the experiment with EKVX NSCLC, -13.8% (active); in the experiment on SN12C renal, 6.47% (active); in the experiment with UO-31 renal, -53.2% (active); in the experiment on TK-10 renal, 17.8%; with ACHN renal it was -19.7% (active). The growth in the experiment with CAKI-1 renal was -5.05% (active); in the experiment with A498 renal, -40.1% (active); in the experiment with MOLT-4 leukemia, 9.38% (active); with SR leukemia, 19.7%; with RPMI-8226 leukemia it was -6.19% (active); in the experiment with OVCAR-8 ovarian it was 13.5%. Further, the growth is 1.46% (active) in the experiment on OVCAR-5 ovarian; 19.1% with OVCAR-4 ovarian; 0.0102% (active) in the experiment with SK-OV-3 ovarian; -1.77% (active) with IGROV1 ovarian; 6.86% (active) in the experiment with OVCAR-3 ovarian; 29.2% in the experiment with HS 578T breast. Moreover, the growth in the experiment with NCI/ADR-RES ovarian was -30.6% (active).
With `O=C(CCNC(=O)c1nc(-c2ccccc2)n(-c2ccc(Cl)cc2)n1)NO`, the growth in the experiment with SK-MEL-2 melanoma was 91.7%; in the experiment on EKVX NSCLC, 95.8%; with SN12C renal it was 103%; in the experiment with UO-31 renal, 88.3%; in the experiment with TK-10 renal, 94.4%; in the experiment with ACHN renal, 100%. Further, the growth was 97.3% with CAKI-1 renal; 114% with A498 renal; 98% with MOLT-4 leukemia; 98.6% with SR leukemia; 103% in the experiment on RPMI-8226 leukemia; 108% in the experiment on OVCAR-8 ovarian. Besides, the growth in the experiment with OVCAR-5 ovarian was 96.4%; in the experiment with OVCAR-4 ovarian, 106%; in the experiment with SK-OV-3 ovarian it was 92.4%; in the experiment on IGROV1 ovarian, 102%; in the experiment on OVCAR-3 ovarian, 98.7%; in the experiment on HS 578T breast it was 107%. For the same molecule, the growth with NCI/ADR-RES ovarian was 109%.
For the molecule `Cc1ccc(C(=O)/C=C/c2ccccc2)s1`, the growth is 102% in the experiment on SK-MEL-2 melanoma; 82.3% with EKVX NSCLC; 103% with SN12C renal; 77.7% in the experiment on UO-31 renal; 108% with TK-10 renal; 121% in the experiment on ACHN renal. Besides, the growth in the experiment with CAKI-1 renal was 92.4%; with A498 renal, 90.5%; in the experiment with CCRF-CEM leukemia, 99.8%; in the experiment on MOLT-4 leukemia it was 100%; with SR leukemia it was 88.3%; in the experiment with OVCAR-8 ovarian it was 111%. Moreover, the growth was 110% with OVCAR-5 ovarian; 133% with OVCAR-4 ovarian; 130% in the experiment on SK-OV-3 ovarian; 79.4% with IGROV1 ovarian; 89.6% with OVCAR-3 ovarian; 106% in the experiment with HS 578T breast. Also, the growth in the experiment with NCI/ADR-RES ovarian was 113%.
As to `O=C(O)c1ccc(-n2cc(CNc3ccc(Cl)cc3)c(-c3ccccc3)n2)cc1`, the growth in the experiment with SK-MEL-2 melanoma was 78.5%; with EKVX NSCLC, 78.1%; in the experiment on SN12C renal, 94.9%; with UO-31 renal, 82.4%; in the experiment on TK-10 renal it was 91.7%; in the experiment on ACHN renal, 79.5%. Further, the growth in the experiment with CAKI-1 renal is 88.8%; in the experiment with A498 renal, 91.4%; with MOLT-4 leukemia, 82.4%; in the experiment with SR leukemia, 69.1%; with RPMI-8226 leukemia, 89.1%; in the experiment on OVCAR-8 ovarian it was 98.9%. For the same molecule, the growth with OVCAR-5 ovarian was 103%; in the experiment with OVCAR-4 ovarian, 88.3%; in the experiment on SK-OV-3 ovarian it was 107%; in the experiment with IGROV1 ovarian, 92.1%; with OVCAR-3 ovarian, 98.6%; in the experiment with HS 578T breast it was 85%. The growth in the experiment with NCI/ADR-RES ovarian was 91.6%.
On to `C=CCN(CC=C)C(=O)[C@H](CC)[C@@H]1CC[C@@H](C)[C@@H]([C@H](C)[C@@H](O)[C@@H](C)C(=O)[C@H](CC)C2O[C@]3(C=CC(=O)[C@]4(CC[C@@](C)([C@H]5CC[C@](O)(CC)[C@H](C)O5)O4)O3)[C@H](C)C[C@@H]2C)O1` (stereo not given in full), for which the growth is 22.1% with SK-MEL-2 melanoma; 12.8% in the experiment with EKVX NSCLC; 19.8% in the experiment with SN12C renal; 0.66% (active) with UO-31 renal; 35.5% in the experiment with TK-10 renal; 5.47% (active) in the experiment on ACHN renal. Moreover, the growth with CAKI-1 renal was 13.7%; in the experiment on A498 renal, 22.2%; with MOLT-4 leukemia, 28.8%; with SR leukemia it was 49.1%; in the experiment with RPMI-8226 leukemia it was -23% (active); with OVCAR-8 ovarian, 32.4%. For the same molecule, the growth in the experiment on OVCAR-5 ovarian is 32.8%; with OVCAR-4 ovarian it was 42.7%; in the experiment with SK-OV-3 ovarian it was 41%; with IGROV1 ovarian it was 43.5%; in the experiment with OVCAR-3 ovarian, 29.8%; in the experiment on HS 578T breast, 33.9%. In addition, the growth in the experiment on NCI/ADR-RES ovarian is 16.8%.
